In PubChem BioAssay AID1159580 (chemical genetic matrix, 2015):
The campaign covered roughly 5,500 compounds. About 2,000 (36%) were called active. Inconclusive results (about 18%) are left out. No stated cut-off is given here; in the data, active means normalized growth mostly below about 0.91 (no sharp cut-off); inconclusive means no clear call, values can overlap the other calls; inactive means mostly above about 0.92. This is one part of the list.

Test: chemical genetic growth profiling, strain panel (AID 1159580);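 further: tested at 20 µM; growth read once vehicle control cultures reached saturation at 30 °C; 1 = growth at the plate median or of vehicle wells; lower values mean less growth of the strain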
Details: S. cerevisiae deletion strains, growth OD

Measured: normalized growth

Cc1nn(Cc2n[nH]c(=S)o2)c(C)c1Br
inactive: locus YAL013W, strain DEP1, active compounds read low 0.998 | locus YBR229C, strain ROT2, active compounds read low 0.993 | locus YDL101C, strain DUN1, active compounds read low 1 | locus YDR150W, strain NUM1, active compounds read low 0.933 | locus YEL061C, strain CIN8, active compounds read low 1.02 | locus YGR078C, strain PAC10, active compounds read low 0.981 | locus YHR030C, strain SLT2, active compounds read low 1.02 | locus YHR087W, strain rtc3, active compounds read low 0.983 | locus YJL187C, strain SWE1, active compounds read low 0.968 | locus YJR043C, strain POL32, active compounds read low 0.983 | locus YJR075W, strain HOC1, active compounds read low 0.979 | locus YKL190W, strain CNB1, active compounds read low 1.02 | locus YLR039C, strain RIC1, active compounds read low 1.02 | locus YLR058C, strain SHM2 (second series), active compounds read low 0.996 | locus YLR085C, strain ARP6, active compounds read low 1.09 | locus YLR262C, strain YPT6, active compounds read low 1.04 | locus YML094W, strain GIM5, active compounds read low 1.02 | locus YMR219W, strain ESC1, active compounds read low 0.996 | locus YMR263W, strain SAP30, active compounds read low 0.93 | locus YNL128W, strain TEP1, active compounds read low 1.01 | locus YNL153C, strain GIM3, active compounds read low 1.01 | locus YNL298W, strain CLA4 (second series), active compounds read low 1.05 | locus YNL322C, strain KRE1, active compounds read low 0.999 | locus YNR030W, strain Alg12, active compounds read low 1.01 | locus YPL055C, strain LGE1, active compounds read low 0.955 | locus YPL241C, strain CIN2, active compounds read low 1.02 | locus YPR135W, strain CTF4, active compounds read low 1.04
